Reference: the supplement of paper PMC10849652
About 8,800 targets were measured; listed, in parts, are those with a hit and a random draw of the rest. About 0.5% of all pairs of compound and target were hits. A number with no mark means an inactive call.

Key:
Experiment in all cases: log2 fold change, soluble protein after heating vs DMSO (PISA); higher = thermal stabilisation; K562 lysate, 10 uM; active = over 0.2 and 3.5 SD of the protein, either way, in both replicates (recomputed)
vemurafenib = compound: CCCS(=O)(=O)Nc1ccc(F)c(C(=O)c2c[nH]c3ncc(-c4ccc(Cl)cc4)cc23)c1F [vemurafenib]
Procedure, shortened: (§1)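 The values are log-two fold changes in thermal stability compared with solvent controls and come from duplicates. They were obtained by TMTpro 16plex LC-MS/MS, with channel sums equalised, on the supernatant after 21,000xg for 90 min. That supernatant came from crude K562 extract at 1 mg/mL protein treated with 10 μM compound for 30 min, heated for 3 min across 48°C-58°C, pooled and brought to 0.5% NP-40 at 4°C.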

[1] = compound: CCCS(=O)(=O)Nc1ccc(F)c(C(=O)c2c[nH]c3ncc(Cl)cc23)c1F
Procedure, shortened: as §1

barasertib = compound: CCN(CCCOc1ccc2c(Nc3cc(CC(=O)Nc4cccc(F)c4)[nH]n3)ncnc2c1)CCOP(=O)(O)O [barasertib]
Procedure, shortened: as §1

[2] = compound: CC[C@@H]1C(=O)N(C)c2cnc(Nc3ccc(C(=O)NC4CCN(C)CC4)cc3OC)nc2N1C1CCCC1
Procedure, shortened: as §1

volasertib = compound: CC[C@@H]1C(=O)N(C)c2cnc(Nc3ccc(C(=O)N[C@H]4CC[C@H](N5CCN(CC6CC6)CC5)CC4)cc3OC)nc2N1C(C)C [volasertib]
Procedure, shortened: as §1

[3] = compound: CCn1c(C(=O)N(C2CC2)C2CC2)cc2c3c(ncn3C)c(Nc3cc(C)n(C)n3)nc21
Procedure, shortened: as §1

[4] = compound: CCn1cc(-c2ccnc3[nH]c(-c4cccc(CN(C)C)c4)cc23)c(-c2ccc(NC(=O)N(C)C)cc2)n1
Procedure, shortened: as §1

[5] = compound: CN1CCC(CNc2ccc3ncc(-c4cccc(OC(F)(F)F)c4)n3n2)CC1
Procedure, shortened: as §1

saracatinib = compound: CN1CCN(CCOc2cc(OC3CCOCC3)c3c(Nc4c(Cl)ccc5c4OCO5)ncnc3c2)CC1 [saracatinib]
Procedure, shortened: as §1

sotrastaurin = compound: CN1CCN(c2nc(C3=C(c4c[nH]c5ccccc45)C(=O)NC3=O)c3ccccc3n2)CC1 [sotrastaurin]
Procedure, shortened: as §1

Chain of UniProt Q9NUE0 (Q9NUE0 whole entry, looked up): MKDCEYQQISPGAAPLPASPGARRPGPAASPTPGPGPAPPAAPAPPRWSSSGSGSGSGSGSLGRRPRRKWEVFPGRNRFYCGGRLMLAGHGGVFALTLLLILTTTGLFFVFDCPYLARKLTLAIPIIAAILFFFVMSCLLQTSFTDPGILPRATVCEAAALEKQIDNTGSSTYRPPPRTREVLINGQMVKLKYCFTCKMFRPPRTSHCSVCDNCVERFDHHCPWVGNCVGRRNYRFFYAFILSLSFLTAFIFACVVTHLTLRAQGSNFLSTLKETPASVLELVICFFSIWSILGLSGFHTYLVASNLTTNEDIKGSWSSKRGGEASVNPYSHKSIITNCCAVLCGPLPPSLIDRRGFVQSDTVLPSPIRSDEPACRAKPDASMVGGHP
Chain of UniProt O00258 (O00258 whole entry, looked up): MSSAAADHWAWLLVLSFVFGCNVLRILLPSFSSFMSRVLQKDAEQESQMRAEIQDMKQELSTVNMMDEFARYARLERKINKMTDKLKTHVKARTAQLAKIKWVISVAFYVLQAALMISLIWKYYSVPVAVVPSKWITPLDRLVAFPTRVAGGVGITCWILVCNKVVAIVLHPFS
Chain of UniProt Q9Y4P8 (Q9Y4P8 whole entry, looked up): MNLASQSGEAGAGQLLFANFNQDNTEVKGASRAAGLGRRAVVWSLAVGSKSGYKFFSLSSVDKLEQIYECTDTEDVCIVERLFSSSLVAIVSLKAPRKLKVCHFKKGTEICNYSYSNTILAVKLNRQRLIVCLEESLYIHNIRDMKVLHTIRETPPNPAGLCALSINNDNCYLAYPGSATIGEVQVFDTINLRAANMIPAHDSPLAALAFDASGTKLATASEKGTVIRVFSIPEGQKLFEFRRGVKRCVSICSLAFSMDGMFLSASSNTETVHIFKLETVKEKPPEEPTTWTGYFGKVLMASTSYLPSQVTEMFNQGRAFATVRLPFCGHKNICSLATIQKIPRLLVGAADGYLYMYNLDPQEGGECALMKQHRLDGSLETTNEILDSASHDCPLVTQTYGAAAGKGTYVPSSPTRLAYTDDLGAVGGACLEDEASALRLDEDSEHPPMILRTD
Chain of UniProt Q96K21 (Q96K21 whole entry, looked up): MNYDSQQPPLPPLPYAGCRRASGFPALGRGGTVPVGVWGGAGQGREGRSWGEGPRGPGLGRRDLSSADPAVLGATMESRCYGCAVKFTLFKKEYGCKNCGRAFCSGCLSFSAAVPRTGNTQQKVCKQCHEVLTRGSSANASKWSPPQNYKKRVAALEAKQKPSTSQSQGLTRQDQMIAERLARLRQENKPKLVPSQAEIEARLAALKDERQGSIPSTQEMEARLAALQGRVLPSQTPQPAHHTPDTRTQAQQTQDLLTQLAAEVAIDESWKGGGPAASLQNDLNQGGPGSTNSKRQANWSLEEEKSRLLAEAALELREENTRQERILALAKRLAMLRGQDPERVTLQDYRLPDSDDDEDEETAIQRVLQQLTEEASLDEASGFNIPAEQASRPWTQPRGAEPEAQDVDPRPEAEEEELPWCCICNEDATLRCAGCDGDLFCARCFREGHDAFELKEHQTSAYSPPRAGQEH
Chain of UniProt Q9H269 (Q9H269 whole entry, looked up): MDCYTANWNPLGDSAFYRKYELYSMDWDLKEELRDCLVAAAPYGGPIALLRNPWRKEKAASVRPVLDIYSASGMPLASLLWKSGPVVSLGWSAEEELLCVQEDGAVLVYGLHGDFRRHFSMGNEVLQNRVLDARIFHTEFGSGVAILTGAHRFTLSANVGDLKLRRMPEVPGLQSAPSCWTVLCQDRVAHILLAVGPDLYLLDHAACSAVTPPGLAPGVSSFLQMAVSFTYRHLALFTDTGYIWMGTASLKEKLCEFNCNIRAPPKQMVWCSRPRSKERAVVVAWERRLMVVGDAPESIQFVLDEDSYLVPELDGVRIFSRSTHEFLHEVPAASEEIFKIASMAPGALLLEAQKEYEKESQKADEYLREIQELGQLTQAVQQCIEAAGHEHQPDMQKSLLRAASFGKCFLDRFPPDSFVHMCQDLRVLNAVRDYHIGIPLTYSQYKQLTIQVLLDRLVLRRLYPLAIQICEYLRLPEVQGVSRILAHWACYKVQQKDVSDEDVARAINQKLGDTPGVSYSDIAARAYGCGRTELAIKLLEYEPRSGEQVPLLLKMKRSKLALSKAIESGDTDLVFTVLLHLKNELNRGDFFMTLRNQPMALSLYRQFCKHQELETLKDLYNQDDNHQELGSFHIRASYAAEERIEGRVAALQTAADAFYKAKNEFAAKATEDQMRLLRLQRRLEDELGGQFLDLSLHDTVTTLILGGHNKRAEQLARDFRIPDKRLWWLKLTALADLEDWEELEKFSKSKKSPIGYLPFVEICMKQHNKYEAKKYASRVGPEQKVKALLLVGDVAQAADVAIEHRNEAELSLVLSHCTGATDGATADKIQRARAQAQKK
Chain of UniProt Q86U90 (Q86U90 whole entry, looked up): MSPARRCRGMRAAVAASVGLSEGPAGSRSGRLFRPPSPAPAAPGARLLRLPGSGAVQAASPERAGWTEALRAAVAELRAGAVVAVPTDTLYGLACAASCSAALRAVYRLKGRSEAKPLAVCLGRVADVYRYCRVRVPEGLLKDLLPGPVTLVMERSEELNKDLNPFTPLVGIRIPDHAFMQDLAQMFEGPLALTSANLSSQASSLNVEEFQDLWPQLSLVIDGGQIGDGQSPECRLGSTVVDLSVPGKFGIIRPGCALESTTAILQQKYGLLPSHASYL
Chain of UniProt Q9ULU4 (Q9ULU4 whole entry, looked up): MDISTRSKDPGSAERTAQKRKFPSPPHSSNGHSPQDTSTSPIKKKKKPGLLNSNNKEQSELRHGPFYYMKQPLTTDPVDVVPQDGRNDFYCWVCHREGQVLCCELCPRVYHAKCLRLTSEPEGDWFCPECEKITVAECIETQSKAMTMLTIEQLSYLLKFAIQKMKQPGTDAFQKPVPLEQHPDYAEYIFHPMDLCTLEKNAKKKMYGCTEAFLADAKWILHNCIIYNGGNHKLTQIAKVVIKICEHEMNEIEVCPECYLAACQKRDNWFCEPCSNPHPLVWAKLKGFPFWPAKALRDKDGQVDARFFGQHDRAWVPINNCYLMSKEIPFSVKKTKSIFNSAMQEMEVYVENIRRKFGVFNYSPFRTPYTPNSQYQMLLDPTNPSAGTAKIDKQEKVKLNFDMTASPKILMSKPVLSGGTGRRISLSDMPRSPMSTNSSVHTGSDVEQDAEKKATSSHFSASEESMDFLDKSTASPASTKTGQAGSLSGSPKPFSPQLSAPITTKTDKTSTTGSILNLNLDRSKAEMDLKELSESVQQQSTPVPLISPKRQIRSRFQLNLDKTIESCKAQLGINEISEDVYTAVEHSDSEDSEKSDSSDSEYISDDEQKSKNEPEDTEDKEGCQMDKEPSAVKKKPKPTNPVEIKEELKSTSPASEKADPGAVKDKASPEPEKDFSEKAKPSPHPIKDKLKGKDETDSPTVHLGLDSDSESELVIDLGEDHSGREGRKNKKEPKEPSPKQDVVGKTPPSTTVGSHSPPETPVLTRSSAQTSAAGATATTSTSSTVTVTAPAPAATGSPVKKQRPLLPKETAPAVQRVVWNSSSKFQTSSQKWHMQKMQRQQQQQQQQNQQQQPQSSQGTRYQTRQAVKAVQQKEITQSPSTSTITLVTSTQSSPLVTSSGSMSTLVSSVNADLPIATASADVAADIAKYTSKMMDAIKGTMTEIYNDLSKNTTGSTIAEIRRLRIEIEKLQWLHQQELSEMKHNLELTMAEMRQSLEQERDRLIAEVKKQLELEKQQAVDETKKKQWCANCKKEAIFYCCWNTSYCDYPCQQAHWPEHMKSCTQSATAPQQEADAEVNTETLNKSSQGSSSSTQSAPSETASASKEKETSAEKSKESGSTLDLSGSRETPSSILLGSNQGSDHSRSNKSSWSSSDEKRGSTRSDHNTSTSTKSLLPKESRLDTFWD
Chain of UniProt P27348 (P27348 whole entry, looked up): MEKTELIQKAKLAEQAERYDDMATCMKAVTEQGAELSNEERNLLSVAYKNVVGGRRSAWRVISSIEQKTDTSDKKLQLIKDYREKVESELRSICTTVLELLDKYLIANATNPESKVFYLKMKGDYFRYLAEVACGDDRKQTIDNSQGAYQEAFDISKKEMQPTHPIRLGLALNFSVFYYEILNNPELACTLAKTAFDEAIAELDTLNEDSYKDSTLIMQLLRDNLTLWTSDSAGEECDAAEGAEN
Chain of UniProt Q9P253 (Q9P253 whole entry, looked up): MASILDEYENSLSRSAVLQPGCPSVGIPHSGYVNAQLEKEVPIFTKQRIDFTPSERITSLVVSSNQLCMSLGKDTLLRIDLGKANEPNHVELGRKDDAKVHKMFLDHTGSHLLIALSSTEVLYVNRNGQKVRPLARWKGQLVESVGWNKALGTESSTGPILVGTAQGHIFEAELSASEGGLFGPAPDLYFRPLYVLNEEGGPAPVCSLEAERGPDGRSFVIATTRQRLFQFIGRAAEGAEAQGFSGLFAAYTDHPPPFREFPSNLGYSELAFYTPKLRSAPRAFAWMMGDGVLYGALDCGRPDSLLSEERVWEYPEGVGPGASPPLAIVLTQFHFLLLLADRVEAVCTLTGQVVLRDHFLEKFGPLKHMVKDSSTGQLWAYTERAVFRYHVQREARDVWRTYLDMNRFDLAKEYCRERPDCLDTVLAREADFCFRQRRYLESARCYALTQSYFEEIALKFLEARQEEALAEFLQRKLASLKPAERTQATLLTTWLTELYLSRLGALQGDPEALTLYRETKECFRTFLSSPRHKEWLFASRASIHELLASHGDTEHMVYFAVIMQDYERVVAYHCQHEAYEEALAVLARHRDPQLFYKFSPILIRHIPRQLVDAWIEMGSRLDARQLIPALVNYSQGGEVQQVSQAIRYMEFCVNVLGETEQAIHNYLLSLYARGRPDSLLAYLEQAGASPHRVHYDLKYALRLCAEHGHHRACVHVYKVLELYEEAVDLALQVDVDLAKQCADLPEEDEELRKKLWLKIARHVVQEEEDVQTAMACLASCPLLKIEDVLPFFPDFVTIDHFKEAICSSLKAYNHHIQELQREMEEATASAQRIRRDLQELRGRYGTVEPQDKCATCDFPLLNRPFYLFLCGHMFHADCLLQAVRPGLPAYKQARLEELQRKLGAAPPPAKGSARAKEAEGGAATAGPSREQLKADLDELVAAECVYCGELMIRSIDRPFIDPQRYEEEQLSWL

Target | log2 fold change (vemurafenib) | log2 fold change [1] | log2 fold change (barasertib) | log2 fold change [2] | log2 fold change (volasertib) | log2 fold change [3] | log2 fold change [4] | log2 fold change [5] | log2 fold change (saracatinib) | log2 fold change (sotrastaurin)
YEATS4 (UniProt O95619) | -0.032 | 0.003 | 0.05 | 0.045 | -0.028 | 0.014 | 0.746 (active) | 0 | 0.031 | 0.022
ZFYVE19 (UniProt Q96K21) | 0 | 0.02 | 0.016 | 0.077 | 0.023 | 0.006 | -0.232 (active) | 0.126 | -0.027 | 0.013
USP48 (UniProt Q86UV5) | 0.043 | 0.074 | -0.024 | 0.047 | -0.102 | -0.057 | -0.821 (active) | 0.146 | -0.021 | -0.12
WDR77 (UniProt Q9BQA1) | -0.095 | -0.012 | -0.045 | -0.029 | 0.004 | 0.022 | -0.004 | 0.011 | -0.032 | 0.001
WDHD1 (UniProt O75717) | -0.03 | 0.022 | -0.02 | -0.011 | -0.026 | -0.001 | 0.078 | -0.066 | 0.024 | 0.003
UTP3 (UniProt Q9NQZ2) | 0.004 | 0.012 | 0.058 | -0.009 | -0.011 | -0.047 | 0 | -0.02 | 0.011 | 0.05
YME1L1 (UniProt Q96TA2) | 0.01 | 0.011 | 0.036 | -0.008 | -0.02 | 0.035 | 0.181 | -0.088 | 0.037 | 0.055
ZC2HC1A (UniProt Q96GY0) | 0.13 | -0.032 | 0.078 | 0.086 | 0.031 | 0.035 | -0.057 | 0.117 | -0.011 | 0.016
ZZEF1 (UniProt O43149) | -0.013 | 0.012 | 0.051 | -0.015 | -0.028 | -0.006 | -0.116 | 0.029 | 0.036 | 0.01
ZDHHC18 (UniProt Q9NUE0) | 0.043 | 0.026 | 0.016 | -0.019 | -0.052 | -0.068 | -0.138 | 0.085 | 0.036 | 0.04
UPF3B (UniProt Q9BZI7) | 0.027 | 0.01 | -0.006 | 0.026 | 0.004 | -0.019 | -0.231 (active) | 0.031 | 0.005 | -0.019
VPS37B (UniProt Q9H9H4) | -0.001 | 0.003 | -0.012 | 0.047 | -0.011 | 0.005 | -0.018 | 0.04 | 0.048 | 0.01
VPS16 (UniProt Q9H269) | 0.038 | 0.009 | 0.007 | 0.063 | -0.04 | 0.028 | -0.049 | -0.015 | -0.017 | -0.002
VPS35L (UniProt Q7Z3J2) | 0.016 | 0.002 | 0.001 | -0.072 | -0.047 | -0.004 | -0.02 | -0.005 | 0.004 | 0.046
USP16 (UniProt Q9Y5T5) | 0.038 | 0.005 | 0.016 | -0.009 | -0.011 | 0.01 | 0.039 | -0.045 | 0.054 | 0.013
VPS18 (UniProt Q9P253) | 0.037 | 0.014 | 0 | 0 | -0.083 | 0.046 | -0.048 | -0.04 | -0.012 | 0.02
WRB (UniProt O00258) | 0.086 | 0.077 | 0.098 | -0.011 | 0.015 | -0.148 | -0.176 | 0.068 | -0.147 | 0.013
YWHAQ (UniProt P27348) | -0.029 | 0.009 | -0.023 | 0.025 | 0.023 | -0.003 | 0.625 (active) | -0.092 | -0.012 | -0.047
ZMAT2 (UniProt Q96NC0) | -0.015 | 0 | -0.041 | 0.062 | 0.039 | -0.026 | -0.034 | 0.087 | 0.017 | -0.036
ZMYND8 isoform 19 (UniProt Q9ULU4) | 0.061 | 0.071 | 0.012 | 0.016 | -0.025 | -0.015 | -0.127 | 0.037 | -0.01 | 0.019
ZNF593 (UniProt O00488) | 0.001 | 0.037 | -0.026 | -0.174 | -0.034 | 0.078 | -0.012 | 0.016 | -0.012 | -0.105
YRDC (UniProt Q86U90) | 0.03 | 0.093 | 0.019 | 0.04 | -0.005 | -0.045 | -0.019 | 0.089 | -0.043 | -0.002
WRN (UniProt Q14191) | -0.032 | -0.065 | 0.026 | -0.032 | 0.007 | 0.053 | -0.052 | 0.022 | 0.008 | 0.031
YLPM1 (UniProt P49750) | 0.062 | 0.005 | 0.032 | 0.069 | -0.019 | -0.018 | 0.165 | -0.085 | 0.033 | 0.012
VAMP2 (UniProt P63027) | 0.002 | -0.027 | 0.012 | -0.286 (active) | 0.009 | 0.02 | 0.057 | 0.091 | 0.033 | -0.028
USP8 (UniProt P40818) | 0 | 0.015 | 0.001 | -0.008 | -0.05 | 0.033 | -0.002 | -0.063 | -0.006 | -0.021
WIPI2 (UniProt Q9Y4P8) | -0.028 | 0.012 | -0.06 | -0.073 | -0.022 | 0.002 | -0.108 | 0.09 | 0.01 | -0.002
UXT isoform 2 (UniProt Q9UBK9) | -0.023 | 0 | 0.056 | 0.321 (active) | -0.004 | -0.088 | -0.05 | 0.032 | 0.053 | 0.001
WDR6 (UniProt Q9NNW5) | 0.008 | -0.007 | 0.013 | -0.006 | -0.029 | -0.009 | -0.053 | 0.033 | 0.01 | 0.116
VAV1 (UniProt P15498) | 0.032 | -0.017 | 0.022 | -0.041 | -0.002 | -0.041 | -0.114 | 0.035 | -0.011 | -0.021
